Shown are actives, neighbours in structure and some others; about 10% of the full set was active somewhere.
RORg inh – ROR gamma (mouse) transcription inhibition | P51450 | Drosophila S2 Gal4-RORgamma UAS-luciferase reporter, 20 h | Potency, µM (titrated, usually from 53.6 µM), for inactives: top-dose activity change, negative = inhibition, actives largely listed as inhibitors | 310,000 compounds, 5.4% hits | AID 2551; note: % is set by controls: 0 for no effect and ±100 for the full control effect; nearly all actives have a fitted effect of over 60% in size
Target sequence (P51450 whole entry, looked up, the tested form may be a part): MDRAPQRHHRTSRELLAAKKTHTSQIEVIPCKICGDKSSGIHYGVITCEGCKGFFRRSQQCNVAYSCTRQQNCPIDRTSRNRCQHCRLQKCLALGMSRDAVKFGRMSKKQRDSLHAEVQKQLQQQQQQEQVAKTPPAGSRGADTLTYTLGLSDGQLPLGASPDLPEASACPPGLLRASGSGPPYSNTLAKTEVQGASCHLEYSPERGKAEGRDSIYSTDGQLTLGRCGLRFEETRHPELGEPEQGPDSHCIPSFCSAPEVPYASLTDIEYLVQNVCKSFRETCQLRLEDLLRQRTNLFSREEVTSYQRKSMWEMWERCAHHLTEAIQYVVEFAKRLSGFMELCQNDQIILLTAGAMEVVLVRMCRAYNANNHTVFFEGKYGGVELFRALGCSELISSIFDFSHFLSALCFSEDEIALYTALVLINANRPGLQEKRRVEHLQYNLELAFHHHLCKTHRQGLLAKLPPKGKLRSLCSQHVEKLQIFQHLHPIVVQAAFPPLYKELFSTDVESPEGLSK
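Luciferase reporter read in Schneider cells carrying Gal4-RORγ (mouse) and UAS-Photinus luciferase; cells given compound 1 h before 700 uM copper sulfate induction, then incubated 20 h at ambient temperature.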
KB-3-1 tox – KB-3-1 parental cell cytotoxicity | KB-3-1 viability, CellTiter-Glo ATP luminescence, 72 h | Potency, µM (titrated, usually from 46.1 µM), actives largely listed as cytotoxic | 400,000 compounds, 1.4% hits; note: % is set by controls: 0 for no effect and ±100 for the full control effect; nearly all actives have a fitted effect of over 60% in size
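Cells are dispensed, compounds pinned in, plates held at 37 °C for 72 h, then CellTiter-Glo is added and luminescence read after 10 minutes. Cell line: parental KB-3-1 in phenol-red-free DMEM, 10% FBS.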
SW480 rerep – inducers of DNA re-replication in SW480 colon cancer cells. SW480 DNA re-replication, Hoechst DNA content imaging, 48 h. 340,000 compounds, 1.8% hits. AID 624297. Potency, µM (series often up to 46.1 µM), for the others: top-dose re-replication activation, actives largely listed as activators; note: % of control where 0% means no effect; nearly all actives have a fitted effect of over 55% in size
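Per well, 250 cells were exposed to pinned compound for 48 hr. Nuclear DNA was visualised with Hoechst (40 min, 37 C) and total object intensity recorded by fluorescence scanning.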
MCF10A rerep – DNA re-replication induction in MCF 10a cells | MCF 10A DNA re-replication, Hoechst nuclear intensity, 48 h | Potency, µM (doses to about 46.1 µM), for the others: at the highest dose activity, positive = re-replication, usual class: activators | 350,000 compounds, 2.9% hits | AID 624296; note: % of control where 0% means no effect; nearly all actives have a fitted effect of over 50% in size
KB-V1 cytotox – KB-V1 MDR subline cytotoxicity | KB-V1 MDR cells viability, CellTiter-Glo, 72 h | AID 1347076 | 400,000 compounds, 3.4% hits | Potency, µM (series often up to 46.1 µM), hits mostly cytotoxic; note: % is set by controls: 0 for no effect and ±100 for the full control effect; nearly all actives have a fitted effect of over 60% in size
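KB-V1 cells (P-gp-expressing MDR subline of KB-3-1) in phenol-red-free DMEM with 10% FBS were exposed to library compounds over a concentration series for 72 h at 37 degrees C. Viability read by CellTiter-Glo luminescence; concentration-effect curves fitted after normalization.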
VP16 counter – counter-screen for ROR gamma inhibitors: Gal4-VP16 reporter | Drosophila S2 Gal4-VP16 UAS-luciferase, luminescence, 20 h | Potency, µM (doses to about 53.6 µM), for inactives: top-dose activity, negative = inhibition, most hits filed as inhibitors | 310,000 compounds, 3.5% hits | AID 2546;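 note: Gal4-VP16 expression switched on by copper sulfate through the metallothionein promoter; % is set by controls: 0 for no effect and ±100 for the full control effect; nearly all actives have a fitted effect of over 50% in size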
* marks the source's active call; other numbers are inactive results; i = inactive; ? = inconclusive; . = no result shown; [ ] = another dose, or the depositor's remark. Calls come from the whole dose curve; as a rule, active = well fitted curve in the direction sought with a large enough effect; inconclusive = small, poorly fitted or top-dose-only effect, or another doubt; inactive = no such curve, though single readings can be large; an effect the other way counts as inactive or inconclusive. Potency is the fitted concentration of half-maximal effect.

SMILES	RORg inh	KB-3-1 tox	SW480 rerep	MCF10A rerep	KB-V1 cytotox	VP16 counter
CCc1nc(N)nc(N)c1-c1ccc(N(C)Cc2ccccc2)c([N+](=O)[O-])c1	.	4.1µM*	22%	14%	1.8µM*	.
Cc1onc(-c2c(F)cccc2Cl)c1C(=O)Nc1nnc(C(F)(F)F)s1	?	i	3%	6%	i	?
NC(=O)Nc1nc2ccccc2[nH]1	2%	.	.	.	.	2%
Cn1c(-c2ccccc2)c(Sc2ccccc2)c2cc(-c3ccc4[nH]ccc4c3)ccc21	.	i	.	.	i	.
O=C(c1cc2ccccc2[nH]1)c1cc2cc(O)ccc2[nH]1	.	i	.	.	i	.
O=C(CN1CCOCC1)NNC(=S)Nc1ccccc1	29%	i	6%	-7%	i	1.3µM*
COc1ccc(C(=O)c2sc3nc(C)cc(-c4cccs4)c3c2N)cc1	-4%	i	21µM*	?	i	-3%
NC(=O)CSc1nc2ccc([N+](=O)[O-])cc2[nH]1	0%	i	-3%	-1%	i	0%[10 µM]
Cc1[nH]c2ccccc2c1C(=O)/C=C\c1ccccc1Cl	13µM*	?	?	?	?	-3%
Cc1nc(N2CCN(Cc3ccc4c(c3)OCO4)CC2)c2oc3ccccc3c2n1	.	?	?	12µM*	?	.
Cc1ccc(C(=O)COC(=O)c2ccc3c(c2)C(=O)N(c2cccc4ncccc24)C3=O)cc1	?	i	-3%	?	i	?
C=CCn1c(SCC(=O)N2CCOCC2)nc2sc(CC)cc2c1=O	.	i	-6%	-5%	4.6µM*	.
O=C1N/C(=N\N=C\c2ccc3ncccc3c2)SC1Cc1ccc(SC(F)F)cc1 (centres undefined)	4%	i	?	16µM*	?	?
Cc1ccc(S(=O)(=O)N2C[C@H]3C(=O)C[C@@H](c4ccccc4)N(S(=O)(=O)c4ccc(C)cc4)[C@H]3C[C@H]2c2ccccc2Cl)cc1	.	i	.	.	i	.
Cc1ccc(C)c(OCCC(=O)Nc2cc(S(=O)(=O)N3CCCCC3)ccc2C)c1	.	i	-1%	?	i	.
COc1cc(C2C3=C(COC3=O)OC(C)(C)Oc3cc4c(cc32)OCO4)cc(OC)c1OC (centres undefined)	.	0.73µM*	1.2µM*	1.2µM*	3.7µM*	.
Cc1cccc(NC(=O)CNC(=O)c2sc3ccccc3c2Cl)n1	.	i	-48%	7%	i	.
O=C(O)c1ccc(Cl)c(S(=O)(=O)N(Cc2ccccc2)c2ccccc2Cl)c1	-28%	?	1%	8.2µM*	?	-22%
Cc1ccc(S(=O)(=O)N2C(=O)c3cccc4cccc2c34)cc1	22%	?	?	9.2µM*	i	-18%
Cc1sc2nc(SCC(=O)OC(C)C)n(C)c(=O)c2c1C	-37%	i	-9%	12%	15µM*	-26%
Cc1nnsc1C(=O)NC1CCCc2c1cnn2-c1ccc(C(C)(C)C)cc1 (centres undefined)	-37%	?	?	?	?	6.3µM*
CN(C)Cc1csc(NC(=O)Nc2ccccc2C(C)(C)C)n1	.	i	.	.	i	.
CCCCCOc1ccc(Br)cc1CSC(=N)N	-75%	12µM*	?	?	9.2µM*	7.1µM*
CCN(CC)CCCC(C)n1c(-c2ccccc2)nc2c(N3CCOCC3)nc(C)nc21 (centres undefined)	-15%	.	.	.	.	-7%
O=C(N/N=C\c1cc(Br)cs1)c1ccncc1	1.6µM*	i	-13%	13%	i	2.8µM*
SMILES	RORg inh	KB-3-1 tox	SW480 rerep	MCF10A rerep	KB-V1 cytotox	VP16 counter
COc1ccc(CCNC(=O)c2cccc(-n3cnnn3)c2)cc1	.	i	1%	0%	i	.
CCOc1ccc(N2C(=O)CC(Sc3nc(CC(C)C)ccc3C#N)C2=O)cc1 (centres undefined)	-32%	i	5.8µM*	?	i	1%
Fc1ccc(-c2n[nH]c(=S)n2-c2ccc3c(c2)OCCO3)cc1	13µM*	i	1%	-6%	i	-25%
O=C1CC(c2ccccc2)CC2=C1C1(CCCC1)N=C(Nc1nc3ccccc3o1)N2 (centres undefined)	.	i	.	.	i	.
c1ccc(Nc2c(-c3ccco3)nc3ccccn23)cc1	-8%[10 µM]	i	1%	1%	i	23%
CC1CN(c2ccc([N+](=O)[O-])c(NCCOc3ccccc3)c2)CC(C)N1 (centres undefined)	-12%	i	2%	17%	?	0%
Cn1c(=O)c2c(nc(CN3CCN(Cc4ccccc4)CC3)n2CCN2CCOCC2)n(C)c1=O	1.6µM*	i	-7%	4%	i	2%
Cc1ccsc1/C=N/Nc1ccc(C(=O)O)cc1	1.1µM*	i	14%	5%	i	0.22µM*
Cc1coc2c1C(=O)C(=O)c1c-2ccc2c(C)cccc12	?	9.2µM*	5.2µM*	?	9.2µM*	-19%
CC(=O)c1c(C)[nH]c(C(=O)OCC(=O)Nc2ccccc2Cl)c1C	31%	21µM*	0%	7%	4.6µM*	14%
CC(=O)c1cccc(NC(=O)c2cccc(NC(=O)c3ccco3)c2)c1	12%[1.91 µM]	i	-35%	12%	i	4%
CCc1ccc(Nc2nnc(SCC(=O)NC(=O)c3cccn3C)s2)cc1	?	?	?	18µM*	?	4%[10 µM]
COc1ccc(O)c(CN2CCN(C/C=C/c3ccccc3)CC2)c1	16%	i	-7%	43%	15µM*	2%
O=C(Nc1ccccc1)N1CCCC(c2nc(-c3ccc(F)cc3)no2)C1 (centres undefined)	25%	i	2%	1%	?	9%
Cc1ccc(OCCNC(=O)C(=O)NCc2ccco2)cc1	-2%	?	10µM*	1.6µM*	?	1%
CCOC(=O)Cn1c(=O)oc2cc(S(=O)(=O)NCCCc3ccccc3)ccc21	?	i	1%	4%	i	13µM*
Cc1ccc(NC(=S)N(CCCN2CCOCC2)Cc2ccccn2)cc1	-15%	i	-3%	22%	?	-7%
CCn1c2c(c3cc(OCC(C)C)ccc31)CCCC2=O	?	i	-7%	-1%	i	-17%
CSc1ccccc1NC(=O)CN(C)C(=O)C1CCN(C(=O)Nc2ccccc2)CC1	.	i	2.3µM*	15%	i	.
